Source: PubChem BioAssay (EPA / NIEHS)
Several values for one entry are separate records, joined by “and”; a condition that tells them apart may be missing. Equal values may be shown once. Some structures have more than one record in an assay (separate samples or runs), and their calls can disagree. Activity calls are given as the source filed them. Rule for the calls: active = hit-call score of the fitted dose curve at least 0.9, where 1 is the maximum; inactive = score below 0.9.

Read-out: Matrix Metallopeptidase 9 (MMP9), MMP9 (gene 4318)
Assay: BSK_BF4T_MMP9: BioMAP Diversity Plus: BF4T Assay for Matrix Metallopeptidase 9 (MMP9) Biomarker Activity (AID 2284276)
Conditions: primary human bronchial epithelial cells with fibroblasts
How it was run: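 MMP-9 levels were measured by ELISA after 24 h exposure of bronchial epithelial cell/dermal fibroblast co-cultures, with DMSO as baseline. Parallel cultures were stained with 0.1% SRB after TCA fixation, read at 560 nm, to flag overt cytotoxicity.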

| Compound | AC50 | outcome |
| --- | --- | --- |
| O=C(O)C(F)(F)C(F)(F)C(F)(F)C(F)(F)C(F)(F)C(F)(F)C(F)(F)C(F)(F)C(F)(F)C(F)(F)F | 4.36 µM (active) and 5.37 µM (active) |  |
| O=C(O)C(F)(F)C(F)(F)C(F)(F)C(F)(F)C(F)(F)C(F)(F)F | 24.6 µM (active) | inactive |
| O=C(O)CCC(F)(C(F)(F)F)C(F)(F)F |  | inactive |

Read-out: Interleukin-8 (IL8), CXCL8 (gene 3576)
Assay: BSK_IMphg_IL8: BioMAP Diversity Plus: IMphg Assay for Interleukin-8 (IL8) Biomarker Activity (AID 2284277)
Conditions: primary human endothelial cells with macrophages
Protocol: BSK_IMphg is a cell-based, multiplexed-readout assay that uses venular endothelial cells and macrophages, a human vascular primary cell, with measurements taken at 24 hours after chemical dosing in a microplate: 96-well plate.BSK_IMphg_IL8 is an assay component measured in the BSK_IMphg assay. It measures IL-8 antibody related to regulation of gene expression using ELISA technology.Data from the assay component BSK_IMphg_IL8 was analyzed at the endpoint, BSK_IMphg_IL8, in the positive analysis fitting direction relative to DMSO as the negative control and baseline of activity. Using a type of binding reporter, gain or loss-of-signal activity can be used to understand protein changes. To generalize the intended target to other relatable targets, this assay endpoint is annotated to the 'cytokine' intended target family, where the subfamily is 'interleukins'.
The levels of cell surface (or secreted, indicated by the prefix "s") biomarker endpoints were measured by ELISA. Overt cytotoxicity to cells in confluent adherent cultures (all systems other than the BT system) was assessed by measuring total protein levels using sulforhodamine B (SRB) staining in parallel cultures at the time of biomarker measurements, indicated as SRB endpoints. For proliferation assays for adherent cell types, individual cell types are cultured at sub-confluence and relative cell numbers quantified by SRB staining at time points optimized for each system (48 h: 3C and CASM3C systems; 72 h: BT and HDF3CGF systems; 96 h: SAg system). SRB was performed by staining cells with 0.1% SRB after fixation with 10% TCA and reading wells at 560 nm.Viability and proliferation of PBMC (T cells) was quantified by Alamar Blue reduction for the SAg and BT systems. For PBMC viability (referred to as PBMC Cytotoxicity within the assay endpoint names), cells were plated (75,000/well in a 96-well plate) and then chemical samples added for 1 h before addition of activators, SEB and TSST-1 (20 ng/mL final concentration each). Cells were incubated for 90 h. Then, Alamar Blue (20 uL/well) (Invitrogen, Cat DAL1100) was added for 6 h, and the plates were read with a fluorescence microplate reader at 546/580 nm (excitation/emission). For PBMC proliferation, cells were plated and activated as above but incubated for only 16 h prior to addition of Alamar Blue. Plates were read after 6 h.

| Compound | outcome | AC50 |
| --- | --- | --- |
| O=C(O)C(F)(F)C(F)(F)C(F)(F)C(F)(F)C(F)(F)C(F)(F)C(F)(F)C(F)(F)C(F)(F)C(F)(F)F | inactive |  |
| O=C(O)C(F)(F)C(F)(F)C(F)(F)C(F)(F)C(F)(F)C(F)(F)F | inactive | 40.5 µM (active) |
| O=C(O)CCC(F)(C(F)(F)F)C(F)(F)F | inactive |  |

Read-out: Intercellular Adhesion Molecule 1 (ICAM1), ICAM1 (gene 3383)
Assay: BSK_BE3C_ICAM1: BioMAP Diversity Plus: BE3C Assay for Intercellular Adhesion Molecule 1 (ICAM1) Biomarker Activity (AID 2284278)
Conditions: primary human bronchial epithelial cells
How it was run: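 ICAM-1 quantified by ELISA and fitted against DMSO baseline, 24 h post-dosing in BE3C cultures of primary human lung bronchial epithelial cells. Cytotoxicity checked in parallel cultures by total protein SRB staining.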

| Compound | AC50 | outcome |
| --- | --- | --- |
| O=C(O)C(F)(F)C(F)(F)C(F)(F)C(F)(F)C(F)(F)C(F)(F)C(F)(F)C(F)(F)C(F)(F)C(F)(F)F | 5.73 µM (active) and 6.33 µM (active) |  |
| CC(=O)OC(c1ccccc1)C(Cl)(Cl)Cl (stereo not drawn) |  | inactive |
| COC(=O)Cc1ccccc1 |  | inactive |
| O=C(O)C(F)(F)C(F)(F)C(F)(F)C(F)(F)C(F)(F)C(F)(F)F |  | inactive |
| O=C(O)CCC(F)(C(F)(F)F)C(F)(F)F |  | inactive |
